Rows were chosen to be rich in hits. Some 1.6% of all compounds tested hit in one or more screens of this group.
eIF4E-4G inh: eIF4E/eIF4G interaction inhibition in translation initiation; TR-FRET eIF4E-eIF4GI(517-606) binding, 2 h; P63073+Q04637; actives 0.37% (n = 220,000); inhibition, % at 21.7 µM;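 active means inhibition above about 30%, limit read from the data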;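 further: 0% = full FRET control wells and 100% = background wells lacking eIF4GI fragment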
PERK inhibitor: human PERK inhibition, primary cell-based screen; Q9NZJ5; CHO PERK-DD fusion, SEAP luminescence translation reporter; inhibition, % at 5.6 µM; actives 0.17% (n = 220,000); AID 1416;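 active means inhibition above the mean inhibition of all tested compounds plus 3 SD, set separately per screening campaign, cut at about 2.9% in these data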;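 further: PERK kinase domain activated by AP20187 dimerizer at 100 nM; 0% = DMSO with dimerizer and 100% = rapamycin at 8.4 µM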
PABP polyA inh: PABP-poly(A) binding inhibition | P11940 | calls only at 35 µM | AID 2014 | PABP-poly(A) RNA binding, fluorescence polarization | actives 1% (n = 290,000);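 further: calls also rest on retests at 20 µM and on dose response follow-up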
Target sequence (P11940 whole entry, looked up): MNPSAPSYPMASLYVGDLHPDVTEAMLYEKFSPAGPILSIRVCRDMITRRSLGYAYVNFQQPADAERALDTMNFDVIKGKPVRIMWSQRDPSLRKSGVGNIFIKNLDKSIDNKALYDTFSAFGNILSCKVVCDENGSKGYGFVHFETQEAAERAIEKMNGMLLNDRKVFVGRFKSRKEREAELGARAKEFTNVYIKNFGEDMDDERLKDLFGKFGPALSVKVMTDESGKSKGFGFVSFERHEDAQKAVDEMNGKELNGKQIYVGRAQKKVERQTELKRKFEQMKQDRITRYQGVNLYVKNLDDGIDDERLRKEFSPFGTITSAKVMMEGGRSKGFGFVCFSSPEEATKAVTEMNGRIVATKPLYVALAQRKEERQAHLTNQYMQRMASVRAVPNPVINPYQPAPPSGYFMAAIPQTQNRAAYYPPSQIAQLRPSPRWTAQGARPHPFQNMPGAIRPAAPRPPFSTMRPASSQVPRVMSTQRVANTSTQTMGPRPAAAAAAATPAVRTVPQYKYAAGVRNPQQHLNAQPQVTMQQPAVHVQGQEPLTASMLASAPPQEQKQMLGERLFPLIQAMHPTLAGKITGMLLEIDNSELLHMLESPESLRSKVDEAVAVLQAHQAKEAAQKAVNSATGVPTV
eIF4H inh: inhibitors of RNA binding by human eIF4H; eIF4H fluorescence polarization binding assay; inhibition, % at 35 µM; actives 0.94% (n = 290,000);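 further: calls also rest on retests at 20 µM and on dose response follow-up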
MLLE-PAM2 inh: inhibitors of microRNA-mediated deadenylation, human PABP1 MLLE binding; P11940; GST-MLLE / FITC-PAM2 fluorescence polarization; inhibition, % at 20 µM; actives 0.36% (n = 360,000); in the data active means inhibition above about 35%, passing the limit was not always enough;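 further: plate controls were DMSO wells with GST-MLLE for no effect and wells lacking GST-MLLE protein for full effect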
An asterisk follows results filed as active; [ ] = dose if it differs, or a comment. Unless noted, how the calls were made is not given here.

Results for Cc1cccc(-n2cnc(C(=O)NC3CCCCCC3)c2)n1 ?
eIF4E-4G inh: 30*; PERK inhibitor: 0; PABP polyA inh: inactive; eIF4H inh: -5; MLLE-PAM2 inh: 1

Results for CCCNC(=O)COC(=O)c1cc(-c2ccc(OC)cc2)nc2ccccc12 ?
eIF4E-4G inh: 4; PERK inhibitor: 2; PABP polyA inh: active; eIF4H inh: 0; MLLE-PAM2 inh: 1

What do the screens show for `Cc1ccc(C)c(NC(=O)COC(=O)c2ccc3c(c2)OCO3)c1`?
eIF4E-4G inh: -5; PERK inhibitor: 0; PABP polyA inh: active; eIF4H inh: 14*; MLLE-PAM2 inh: 4

What do the screens show for `COc1cccc(CC(NC(C)=O)C(=O)NC2CCN(C(=O)Nc3ccc(C)cc3)CC2)c1` (centres undefined)?
PABP polyA inh: inactive; eIF4H inh: 13; MLLE-PAM2 inh: 9

How did CC(C)C[C@@H](CN(C)N=O)N(C[C@H](Cc1ccccc1)N(CCc1ccccc1)N=O)N=O do in these assays?
eIF4E-4G inh: 0; PERK inhibitor: 1; PABP polyA inh: inactive; eIF4H inh: -6; MLLE-PAM2 inh: -8

Results for COC(=O)CC(NC(=S)NC(=O)c1ccccc1)c1ccc(Br)cc1 (centres undefined) ?
PABP polyA inh: inactive; eIF4H inh: 16; MLLE-PAM2 inh: 46*

Results for COc1cccc(C2C3=C(N=c4s/c(=C\c5ccc(OCC(=O)O)cc5)c(=O)n42)c2ccccc2CC3)c1 (centres undefined) ?
eIF4E-4G inh: 40*; PERK inhibitor: 0; PABP polyA inh: inactive; eIF4H inh: 62

What do the screens show for `Nc1nnc(CC(=O)N/N=C/c2cccc([N+](=O)[O-])c2)s1`?
PERK inhibitor: 0; PABP polyA inh: inactive; eIF4H inh: 4; MLLE-PAM2 inh: -17

How did Cc1cc(C)n(NC(=S)NC2CCCC2)c(=O)c1C#N do in these assays?
eIF4E-4G inh: -7; PERK inhibitor: 0; PABP polyA inh: inactive; eIF4H inh: -2; MLLE-PAM2 inh: 45*

Results for Cc1ccc(C)c(NC(=S)NNC(=O)c2csc(C)c2C)c1 ?
eIF4E-4G inh: 2; PERK inhibitor: 0; PABP polyA inh: inactive; eIF4H inh: 12; MLLE-PAM2 inh: 19

What do the screens show for `COc1cccc2c1C(CO)N1C(C#N)C3CC(C(=O)O)C(C1C2)N3C` (centres undefined)?
eIF4E-4G inh: 5; PERK inhibitor: 3.7*; PABP polyA inh: inactive; eIF4H inh: -9; MLLE-PAM2 inh: 16

What do the screens show for `Cc1ccc2c(CN3CCCCC3)cc(=O)oc2c1C`?
PABP polyA inh: inactive; eIF4H inh: -1; MLLE-PAM2 inh: 8

How did O=c1[nH]c(=S)[nH]cc1Oc1ccc(Cl)cc1Cl do in these assays?
eIF4E-4G inh: -5; PERK inhibitor: 0; PABP polyA inh: inactive; eIF4H inh: 10; MLLE-PAM2 inh: 46*

How did Cc1cc(C)c([N+](=O)[O-])cc1-c1ccc(/C=N/c2c(-c3ccco3)nc3ccccn23)o1 do in these assays?
eIF4E-4G inh: -8; PERK inhibitor: 1; PABP polyA inh: inconclusive; eIF4H inh: inconclusive; MLLE-PAM2 inh: -20

What do the screens show for `Cc1cccc(NC(=O)COC(=O)c2ccccc2SCC(=O)N2CCCC2)c1`?
PABP polyA inh: inactive; eIF4H inh: -15; MLLE-PAM2 inh: 9

What do the screens show for `COc1ccccc1C(=O)NC(CCSC)C(=O)NC1CC1` (centres undefined)?
MLLE-PAM2 inh: 5

How did COc1ccc(Cl)cc1NC(=O)C1CCN(C(=O)C2CC(=O)N(c3ccc(C)cc3)C2)CC1 (centres undefined) do in these assays?
PABP polyA inh: inactive; eIF4H inh: -8; MLLE-PAM2 inh: -3

Results for NS(=O)(=O)c1ccc(CCNC(=O)COC(=O)C2CCN(c3ccc(C(F)(F)F)cn3)CC2)cc1 ?
MLLE-PAM2 inh: -23

What do the screens show for `CC1(C)CC2(CC(c3ccccc3)Oc3cc(O)ccc32)NC(=S)N1` (centres undefined)?
eIF4E-4G inh: -11; PERK inhibitor: 0; PABP polyA inh: inactive; eIF4H inh: 1; MLLE-PAM2 inh: -131

How did Cc1ccc(S(=O)(=O)N(C)C)cc1NC(=S)NNC(=O)C(N)=O do in these assays?
eIF4E-4G inh: -2; PERK inhibitor: 1; PABP polyA inh: active; eIF4H inh: 9; MLLE-PAM2 inh: -28

What do the screens show for `CC(C)(C)OC(=O)[C@H](Cc1ccccc1)NC(=O)c1nc[nH]c1C(=O)N1CCNCC1`?
MLLE-PAM2 inh: 4

What do the screens show for `O=C(NNC(=O)c1ccccc1F)c1ccc2nc[nH]c2c1`?
PABP polyA inh: inactive; eIF4H inh: 23; MLLE-PAM2 inh: -11

How did Cc1ccc(NC(=O)CN2C(=O)S/C(=C\c3ccc(-c4cccc(C(=O)O)c4C)o3)C2=O)cc1 do in these assays?
eIF4E-4G inh: 16; PERK inhibitor: 1; PABP polyA inh: active; eIF4H inh: 74*

Results for OCC1OC(n2cnc3c(SCc4ccccc4)nc(F)nc32)C(O)C1O (centres undefined) ?
MLLE-PAM2 inh: -3

What do the screens show for `CN1CCN(C(=O)c2ccc3c(c2)N(Cc2ccc(F)cc2)C(=O)c2ccccc2S3=O)CC1` (centres undefined)?
PABP polyA inh: inactive; eIF4H inh: -11; MLLE-PAM2 inh: -8

How did COC(=O)c1ccc2c(=O)sc(N3CCC(C(N)=O)CC3)nc2c1 do in these assays?
eIF4E-4G inh: 10; PERK inhibitor: 1; PABP polyA inh: inactive; eIF4H inh: -9; MLLE-PAM2 inh: 44*

How did NNC(=O)c1cc2ccccc2cc1NS(=O)(=O)c1ccccc1 do in these assays?
PABP polyA inh: inactive; eIF4H inh: 1; MLLE-PAM2 inh: -6

How did CN1CCN(NC(=O)CN2C(=O)S/C(=C\c3c(Cl)cccc3Cl)C2=O)CC1 do in these assays?
eIF4E-4G inh: 0; PERK inhibitor: 1; PABP polyA inh: inactive; eIF4H inh: 8; MLLE-PAM2 inh: 41*

What do the screens show for `COc1ccc(CN(C)C(=O)c2cccc(C(=O)N(C)Cc3ccc(OC)cc3)c2)cc1`?
PABP polyA inh: inactive; eIF4H inh: 2; MLLE-PAM2 inh: -4

Results for N=C1/C(=C\c2ccc(-c3cc(Cl)cc(Cl)c3)o2)C(=O)N=C2SC=C(c3ccccc3)N12 ?
eIF4E-4G inh: -6; PERK inhibitor: 1; PABP polyA inh: inactive; eIF4H inh: 35; MLLE-PAM2 inh: -6

Results for O=C1CCCC(O)=C1C(C#Cc1ccccc1)C1=C(O)CCCC1=O ?
eIF4E-4G inh: 42*[fluorescence artefact?]; PERK inhibitor: 1; PABP polyA inh: inactive; eIF4H inh: 0; MLLE-PAM2 inh: 23

Results for Cc1ccc(N2C(=O)/C(=C/c3ccco3)SC2=S)cc1 ?
eIF4E-4G inh: 0; PERK inhibitor: 0; PABP polyA inh: inactive; eIF4H inh: 84; MLLE-PAM2 inh: 12

How did O=c1cc(CN2CCCc3ccccc32)nc2sccn12 do in these assays?
eIF4E-4G inh: 5; PERK inhibitor: 0; PABP polyA inh: inactive; eIF4H inh: 94*; MLLE-PAM2 inh: 124

How did CN(C)CCCNCCCNC(=O)c1ccco1 do in these assays?
eIF4E-4G inh: -1; PERK inhibitor: 1; PABP polyA inh: active; eIF4H inh: 33*; MLLE-PAM2 inh: 6

Results for Cc1cnc(C2OCCO2)c2cccc(N)c12 ?
MLLE-PAM2 inh: 22

Source: PubChem
